According to the supplement of paper PMC3724861:
Many of the other results were omitted from the sample, so hits are more common in it than they were. No count for the full screen is at hand. A number with no mark means an inactive call.

Tested on: T1, Caupolican (Caup) homeodomain DNA-binding domain
T1 sequence: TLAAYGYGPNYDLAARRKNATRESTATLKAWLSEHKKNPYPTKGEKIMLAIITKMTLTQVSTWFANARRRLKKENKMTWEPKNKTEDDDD
Assay: PBM E-score (8-mer, recovered from the published 9-mer minima) (E-score (dimensionless, -0.5 to 0.5)); Drosophila protein; higher = stronger relative binding preference, active = 0.31 or more
Description: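 Protein binding microarray (PBM): in vitro transcribed/translated Caupolican (Caup) homeodomain DNA-binding domain (residues 214-303) applied at 100 nM to a universal 8-mer PBM array (Agilent AMADID 015681). The 8-mer enrichment score (E-score, range -0.5 to 0.5) was computed, and each 9-mer score is the minimum E-score of its two constituent 8-mers. The E-score is the same for a 9-mer and its reverse complement; 0.31 is the stated binding threshold.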

Sequence	PBM E-score
GAAACCCA	0.0044
ATGAACAG	0.22
ACAAGATA	0.342 (active)
ATGTACTC	0.303
CTGTAAGA	0.138
ATGTTCGG	0.244
GAGTTTGA	0.0834
ACTGTACA	0.257
CCTGTACC	0.11
ACTACAAT	0.19
AATTCAAG	0.118
TGGACACA	0.199
CAACAATC	0.258
GTACAGAA	0.136
GAAGTCAA	-0.0438
CCCCAAAC	-0.0197
AACGCAGA	-0.0244
GTAGTAGA	0.0981
ATAGCTTG	0.0692
CAACCGTA	0.0275
TAACAGCA	0.145
AGGTAAAT	0.153
TACACGTA	0.361 (active)
ACGATTTG	0.11

Sequence	PBM E-score
AAAGTCGT	0.0643
ACTTAATC	0.0653
CTTGTGTA	≥ 0.341 (active)
TAATTAAA	0.191
AACAACTG	0.208
AAAACAGT	0.11
ACAACAGT	0.205
GCTCCAGC	-0.186
CTTTACAA	0.137
CGCCCCAG	-0.238
ATATATCG	0.0746
GGTACAAA	0.256
CCCTGTAC	0.158
ACAACAAT	0.347 (active)
AACGAGGA	0.0777
AAACACGG	0.257
AATGTCGG	0.119
CACGCAAA	0.0933
AACCTATT	0.0185
TCAGTACA	0.313 (active)
CCCCTTGA	-0.156
GCCATGCC	-0.149
AACAACAC	0.392 (active)
GAGCTGTA	0.079

Sequence	PBM E-score
AACATATC	0.303
CTGTGTAC	0.272
AACGTGTA	0.371 (active)
GCATGCAA	0.0861
CCAAGTAC	0.0484
AACAAGTT	0.33 (active)
AACAAATA	0.287
AACATATT	≥ 0.347 (active)
CACATCTA	0.208
ACAGTACT	0.18
AACATAAA	0.286
CGATGTAA	0.276
ATACATCC	0.276
CCTGGTGA	-0.102
CATGAAGG	0.0126
ATGTTCAG	0.295
CGTAGTTA	0.157
CTGTTTTC	0.134
GACATGTA	0.477 (active)
CATTACAG	0.226
ACTTGTCA	≥ 0.378 (active)
AAATTACG	0.0367
AGATGTAA	0.336 (active)
ATCTTGTA	0.375 (active)

Sequence	PBM E-score
AAACTTGG	-0.0323
ACATGTAA	0.468 (active)
ACGTAACG	0.0522
CCCTGTAA	0.161
ACATGCCT	0.254
CCTGAGCG	-0.215
ATTCAGTG	0.034
AGGTGTAA	0.2
ATGTTACG	0.326 (active)
TAGTGTGA	0.108
GCCTGTAA	0.09
ATGTTGAG	0.132
CAGACGCC	-0.147
CGCGGGTC	-0.163
AGGCGTCG	-0.157
AACACGAA	0.293
ACAAGTCT	0.296
GTGTCACA	0.29
TGTGTAAA	0.318 (active)
AACAAGGA	0.302
ACTACAGC	0.149
TATACACA	0.289
TACGTGGA	-0.086
ATAACATG	0.424 (active)

Sequence	PBM E-score
CACATAAC	0.223
AGTGTCAC	0.13
AAGAACAT	0.357 (active)
GACCGTTA	0.0165
TACTTTAA	0.115
CACCTACC	-0.0826
ATTGTCCA	0.1
GATTGTAC	0.235
CATGACAC	0.363 (active)
ATGTAATA	0.383 (active)
AGTTAAGC	0.0239
CCCGTTAC	0.0202
TCATGGCA	-0.0694
GGTAGACA	0.117
ACATGACT	0.374 (active)
TAACACGA	0.323 (active)
AGATGTCA	0.279
TATGTTAA	0.314 (active)
AGGTAAAA	0.0159
ACACCCTC	-0.0435
ACTTGTGC	0.0346
ATCCCCAC	-0.0707
CGTGATAG	-0.0553
GCTGCCGA	-0.282

Sequence	PBM E-score
AGCACGCC	-0.187
GACATGAC	0.394 (active)
ACACATAG	0.174
CAGCCCGA	-0.199
ACACCCGC	-0.0419
ACATAAAA	0.221
CAACCCCA	-0.102
GTAACAAC	0.341 (active)
ATGTACAT	≥ 0.469 (active)
AACACGGG	0.32 (active)
ATGCGAAC	0.0459
AGTTGTAT	0.231
CTAACATA	0.28
AATGTAGG	0.116
CACGTGTA	0.329 (active)
AGAGTCCC	-0.228
AGCGGCGG	-0.225
AACTATCT	0.0956
CTATTTTC	0.101
TAGGTTAA	0.0795
AAACTACT	0.236
CGCTTGTA	0.313 (active)
CTGTGAAG	-0.0616
AGAACATA	0.318 (active)

Sequence	PBM E-score
CATGGGGG	-0.157
GACAACGA	0.179
ACATGTAC	≥ 0.48 (active)
CACATGCG	0.023
ATGTAGTA	0.372 (active)
AGTGACAC	0.198
GCATGAAC	0.104
ATATATGG	0.127
ACCATGGA	0.0206
AGGCCCAG	-0.214
GCTCCACC	-0.174
AAGGCTCA	-0.107
GGCTTGAA	-0.103
ACGCCTAA	0.0349
ACGTTCGG	-0.177
TAGCTCGA	-0.0721
AGCAACGA	0.0654
AAATGACG	0.171
ATAACATA	0.356 (active)
ATTAACAA	0.342 (active)
CGTTGTCA	0.251
ACTGAGCA	0.0738
ATAGACTA	0.115
CCGGTCAA	-0.0503

Sequence	PBM E-score
GTAACAAA	0.217
CACACATG	0.192
ACAAATGT	≥ 0.311 (active)
TACAAGAA	0.351 (active)
GCCCTTCC	-0.169
CCTTGTTC	0.24
ATGACACC	0.266
CACATGAA	0.226
ACAACATA	0.411 (active)
AAGTAGTA	0.186
ACAACCTC	0.169
GAATTACA	0.29
AATGACAC	0.277
AGTTGTAC	0.308
GTTCATGA	0.115
AGCACTAA	-0.00029
CGCATATA	0.107
TGATGACA	0.279
GGAATGAA	0.00414
AGGTAGAA	0.0148
AAAGAAGT	0.0392
ATACTACA	0.364 (active)
GTAGCAAC	0.128
ACTATGTG	0.131

Sequence	PBM E-score
AGTGTAGA	0.162
CGGCCTAC	-0.0509
CACACGGA	0.00106
GCTGCGGA	-0.178
CACTTGTC	0.271
GCTAACAA	0.192
ATGTAAAA	0.354 (active)
CATCCCTC	-0.0768
TAAGTAAA	0.0166
GGTAACAA	0.316 (active)
AGGCTTTC	-0.088
AACAAGTA	0.33 (active)
AAAGTATT	0.131
AATGTGTG	0.142
GATATGAC	0.0792
ATCATGGA	0.00242
CCGTGTCC	0.218
ACAGATAT	0.159
ATATGCGA	0.0126
AGCGAGAC	-0.0966
CCAATGTC	0.0611
AATACACC	0.292
ATTGTTTA	0.186
TATTCTCA	0.0911

Sequence	PBM E-score
GAAGAGGA	-0.161
AGGCCCTG	-0.09
ACGTAAGG	-0.042
TCGTACAA	≥ 0.37 (active)
AGACACAT	0.213
CATGACAA	0.283
ATTGTTCG	0.213
AGTCAGAC	-0.0283
AGCATGTG	0.222
AAATGGTA	0.174
ATTAACAG	0.146
ATCATCCG	0.0593
GTATGTTA	0.321 (active)
ACACCACA	0.262
GCCTGGCC	-0.292
ACCAGCTG	-0.0781
AATGACAT	0.298
